# Bioassay records (PubChem)
# The list is not random: actives were taken first. Their share in the collection is about 19%.
# HT1080-NT tox = kills 2HG-producing HT-1080-NT fibrosarcoma cells; HT-1080-NT fibrosarcoma viability, CellTiter-Glo ATP luminescence, 48 h; Potency, µM (highest dose often 46.1 µM), for the others: top-dose activity, negative = less viability, actives largely listed as cytotoxic; hit rate 1.6% among 360,000; AID 686970;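 also: NT is the 2HG producing partner of a matched IDH1 knockdown line; potency is read from the fitted curve at half-maximal effect; 0% = DMSO-treated cells and -100% = media-only wells without cells; nearly all actives have a fitted effect of over 55% in size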
#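 Read-out is CellTiter-Glo luminescence after 10 minutes at room temperature, following 48 hours' compound treatment of HT-1080-NT cells (750 cells/well, RPMI, 5% FBS, 37 degrees C).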
# HT1080 IDH1KD tx = HT-1080 IDH1 knockdown cell toxicity (counter line) | HT-1080 IDH1 knockdown viability, ATP luminescence, 48 h | Potency, µM (doses to about 46.1 µM), without a hit: top-dose activity, negative = toxicity, hits mostly cytotoxic | hit rate 2% among 360,000;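 also: potency is read from the fitted curve at half-maximal effect; 0% = DMSO wells and -100% = cell-free medium wells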
#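 CellTiter-Glo luminescence after 48 h compound exposure at 37 degrees C of IDH1-knockdown HT-1080 cells in 5% FBS RPMI. %Activity scaled between DMSO wells and cell-free media wells, with curves fitted and assigned curve classes.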
# ELG1 repair inh = inhibitors of ELG1-dependent DNA repair in HEK293T cells; hit rate 2.3% among 330,000; AID 504467; HEK293T ELG1-luciferase reporter, luminescence, 16 h; DNA damage induced by 5-fluorouridine; Potency, µM (top dose mostly 46.1 µM), inactives show at the highest dose activity change, negative = inhibition, actives largely listed as inhibitors; also: potency is read from the fitted curve at half-maximal effect; nearly all actives have a fitted effect of over 55% in size
#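 Reporter activity after DNA damage by 5-fluorouridine is monitored. Compound-treated cells incubate 16 hr at 37 °C, then ONE-Glo is added for 30 min before luminescence reading.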
# TDP1 cell noCPT = qHTS for Inhibitors of human tyrosyl-DNA phosphodiesterase 1 (TDP1): qHTS in cells in absence of CPT | DT40 Tdp1-/- hTDP1 cells, no CPT, ATP luminescence, 48 h | Potency, µM (series often up to 46.2 µM), without a hit: at the top dose activity change, negative = growth inhibition, hits mostly inhibitors | hit rate 15% among 420,000; also: potency is read from the fitted curve at half-maximal effect; nearly all actives have a fitted effect of over 55% in size
#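 Compound effects on proliferation are scored in DT40 Tdp1-/-;hTDP1 cells in the absence of CPT. ATP levels (CellTiter-Glo luminescence) are recorded after a ≥48 hr, 37 °C incubation.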
# IL-1B inflam inh = inhibitors of inflammasome signaling (IL-1 beta secretion). THP-1 LPS/ATP IL-1B secretion, AlphaLISA, 16 h; hits give low values. activity change, % at 57.5 µM. hit rate 4.7% among 360,000. AID 743279; in the data active = activity change below about -50%; inconclusive = mostly about -30% to -49%
#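 Secreted IL-1B measured by AlphaLISA bead assay after 16 h compound exposure of THP-1 cells; compounds (final up to 57.5 uM) added 1 h before LPS (250 ng/mL) and ATP (1.25 mM) stimulation; lower signal means less secretion.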
# DT40 TDP1 CPT = DT40-hTDP1 cell growth loss with CPT | hit rate 12% among 420,000 | chicken DT40 Tdp1-/-;hTDP1 cells + 20 nM CPT, ATP luminescence, 48 h | Potency, µM (series often up to 46.2 µM), for the others: at the highest dose activity change, negative = growth inhibition, most hits filed as inhibitors; also: potency is read from the fitted curve at half-maximal effect; nearly all actives have a fitted effect of over 55% in size
#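 Chicken DT40 Tdp1-/- cells complemented with human TDP1, 400 cells/well, exposed to compounds plus 20 nM camptothecin for at least 48 h at 37 C; viability read as ATP content by CellTiter-Glo luminescence.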
# * marks the source's active call; other numbers are inactive results; ? = inconclusive; . = no result given; ! = not active in a repeat; [ ] = remark or other dose. Unless noted, calls follow the shape of the dose curve; as a rule, active = well fitted curve in the direction sought with a large enough effect; inconclusive = small, poorly fitted or top-dose-only effect, or another doubt; inactive = no such curve, though single readings can be large; an effect the other way counts as inactive or inconclusive. Unless noted, % is scaled to controls: 0 for no effect and ±100 for the full control effect.
SMILES,HT1080-NT tox,HT1080 IDH1KD tx,ELG1 repair inh,TDP1 cell noCPT,IL-1B inflam inh,DT40 TDP1 CPT
Cc1c(C(=O)NCCCN2CCCC2=O)oc2ccc(S(=O)(=O)N3CCOCC3)cc12,9%,18%,1%,-17%,-5,-13%
CN(C)c1nc(OCCNC(=O)Nc2ccccc2)nc(N2CCCCC2)n1,-19%,-10%,?,-16%,-20,8%
O=C(Nc1cc(S(=O)(=O)N2CCCCC2)ccc1O)c1ccccc1NS(=O)(=O)c1ccc(F)cc1,?,?,-6%,-26%,-56*!,-20%
Clc1cc(Br)ccc1OCCCNCc1ccccc1,23µM*,?,-9%,?,-101*,21µM*
OC(COC(c1ccccc1)c1ccccc1)CN1CCc2ccccc2C1 (stereo unspecified),-30%,?,3%,21µM*,-87*,?
N#Cc1ccc(-c2ccccc2)nc1SCCN1CCOCC1,-2%,-19%,?,?,-75*,-30%
Cc1cccc(N2CCN(C(=O)CCC(=O)N3CC(C)Oc4ccccc43)CC2)c1C (stereo unspecified),-26%,-9%,?,13µM*,-18,16µM*
Cc1ccc(-c2csc(Nc3ccc(C(=O)O)cc3)[n+]2Cc2ccccc2)cc1,-23%,-4%,-24%,?,-11,-24%
COc1ccc2oc(C(=O)OCC(=O)NC3(C#N)CCCC3)c(C)c2c1,1%,2%,1%,-11%,9,-4%
Cc1cc2nnc(SCC(=O)NCC3CCCO3)n2c2ccccc12 (stereo unspecified),18%,8%,-3%,-12%,-15,7%
Cc1nn(-c2ccccc2)c(N2CCCC2)c1/C=N/O,-3%[9.24 µM],5%,-21%,?,0,?
C=CCn1c(SCC(=O)N(CCO)CCO)nc2sc3c(c2c1=O)CCC3,0%,-1%,2%,12%,-11,-2%
COc1cc(OC)nc(Oc2ccccc2C(=O)Oc2ccc(Cl)cc2)n1,-5%,-19%,0%,16µM*,3,?
C=CCc1cccc(CNn2cnnc2)c1O,13%,10%,2%,23%,-8,0%
COc1ccc(-c2csc(=NCCO)n2-c2ccccc2)cc1,-24%,-14%,?,18µM*,-74*,?
Cc1ccc(-c2nnnn2C2C/C(=N\NC(N)=S)C3OCC2O3)cc1 (stereo unspecified),1%,2%,3%,20%,9,6%
Cc1ccccc1Oc1ccc2c(c1)[C@@H]1C[C@H]3[C@@H](C(=O)N1CC2)[C@H](C)ON3C,2%,-4%,.,23µM*,57,16µM*
CN1CCN(c2cc(CNC[C@H]3O[C@@H](n4cnc5c(=O)[nH]c(N)nc54)[C@H](O)[C@@H]3O)ccc2F)CC1,11%,10%,.,14%,0,-9%
CCOC(=O)CCN(Cc1ccccc1)S(=O)(=O)c1csc(C(N)=O)c1,5%,6%,-3%,-16%,7,-15%
CCOc1ccccc1CNC(=O)Cn1ccc2cc(S(=O)(=O)N3CCCCCC3)ccc21,0%,-9%,-29%,2.9µM*,?,8.2µM*
COc1cccc(C(=O)NCC2(c3ccccc3)CCCC2)c1OC,0%,-17%,-15%,9.2µM*,18,18µM*
CCOC(=O)c1c(N)sc2c1CCC(C)C2 (stereo unspecified),10%,15%,-3%,-4%,5,-26%
COc1ccc(S(=O)(=O)Nc2ccc3c(c2)n(C)c(=O)n3C)cc1OC,-30%,-9%,?,?,?,0%
O=C(NCCc1ccccc1)Nc1cccc(Cl)c1,-13%,-16%,?,?,-16,16µM*
